Inconclusive results are not listed. Entries that show only a call come without a potency. Active and inactive are the calls of the source. Unless noted, calls come from the whole dose curve; as a rule, active = well fitted curve in the direction sought with a large enough effect in the repeat runs; inconclusive = weak or mixed curves; inactive = no such curve, though single readings can be large; an effect the other way counts as inactive or inconclusive.
Tests used:
[1] = qHTS assay to identify small molecule agonists of the constitutive androstane receptor (CAR) signaling pathway - cell viability counter screen (AID 1224836); note: nearly all actives have a fitted effect of over 45% in size; note: potency is the fitted concentration of half-maximal effect
Summary of the method: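 HepG2 cells stably carrying hCAR and a CYP2B6-2.2kb reporter were plated 4 h, then given compounds at 15 concentrations plus PK11195 (final 0.75 uM). After 23 h at 37 C, viability was read by CellTiter-Fluor fluorescence.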

[2] = molecular target: Nuclear receptor subfamily 1 group I member 3 (Homo sapiens) (UniProt Q14994); assay: qHTS assay to identify small molecule antagonists of the constitutive androstane receptor (CAR) signaling pathway (AID 1224838); note: nearly all actives have a fitted effect of over 40% in size; note: potency is the fitted concentration of half-maximal effect
Summary of the method: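 Antagonism measured as luciferase signal (ONE-Glo, 30 min, room temperature) in CAR-stimulated cells: HepG2-CYP2B6-hCAR double-stable line exposed 24 hr at 37 C to compound in a 15-point series plus 50 nM CITCO.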

[3] = molecular target: Nuclear receptor subfamily 1 group I member 3 (Homo sapiens) (UniProt Q14994); assay: qHTS assay to identify small molecule agonists of the constitutive androstane receptor (CAR) signaling pathway (AID 1224839);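 note: HepG2 cells stably carrying human CAR and a CYP2B6 luciferase reporter; series mostly up to about 92 µM; nearly all actives have a fitted effect of over 15% in size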
Summary of the method: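 HepG2 cells stably expressing hCAR and a CYP2B6-2.2kb luciferase reporter were treated with compounds at 15 concentrations plus 0.75 uM PK11195 (final) for 24 h at 37 C; luminescence was read after ONE-Glo addition.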

[4] = qHTS assay to identify small molecule antagonists of the estrogen related receptor signaling pathway with the pleiotropic PPARgamma coactivator (PGC) from Tox21 10K library - cell viability counter screen (AID 1224840; active = well fitted cell-killing curve with a large enough effect in the repeat runs, not every such curve was filed as active; note: nearly all actives have a fitted effect of over 40% in size; note: potency is the fitted concentration of half-maximal effect)
Summary of the method: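 Counter-screen for cytotoxicity: after 17.5 h compound exposure at 37 C, CellTiter-Fluor reagent added to PGC/ERR cells for 30 min and fluorescence read. Cells were seeded at 2,000 per well 6 h before dosing.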

[5] = qHTS assay to identify small molecule antagonists of the estrogen related receptor signaling pathway with the pleiotropic PPARgamma coactivator (PGC) from Tox21 10K library (AID 1224841; call rule not given here; note: actives are mostly falling curves and most rising ones were filed inactive; nearly all actives have a fitted effect of over 50% in size; note: potency is the fitted concentration of half-maximal effect)
Summary of the method: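 Luminescence (One-Glo, 30 min at room temperature) after 18 h compound treatment at 37 C of PGC/ERR reporter cells plated at 2,000 cells/well and settled 6 h beforehand.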

[6] = qHTS assay to identify small molecule agonists of the estrogen related receptor signaling pathway with the pleiotropic PPARgamma coactivator (PGC) from Tox21 10K library (AID 1224842); note: nearly all actives have a fitted effect of over 15% in size; note: potency is the fitted concentration of half-maximal effect
Summary of the method: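 PGC/ERR reporter cells (NTP line) were seeded 2,000 per well, rested 6 h at 37 C/5% CO2, then pin-dosed with compounds in DMSO for 18 h at 37 C; luciferase read by One-Glo luminescence after 30 min at room temperature.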

[7] = molecular target: Thyrotropin receptor (Homo sapiens) (UniProt P16473); assay: qHTS assay to identify small molecule agonists of the thyroid stimulating hormone receptor (TSHR) signaling pathway (AID 1224843; calls by dose curve; note: nearly all actives have a fitted effect of over 45% in size; note: potency is the fitted concentration of half-maximal effect)
Summary of the method: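 Compounds are titrated over 15 concentrations, in triplicate, onto TSHR-HEK293 cells seeded at 800/well. Plates sit 30 min at room temperature before cAMP-d2 and anti-cAMP cryptate are added; signal is read after a further hour.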

[8] = qHTS assay to identify small molecule agonists of the hypoxia (HIF-1) signaling pathway - cell viability counter screen (AID 1224844; calls by dose curve; note: nearly all actives have a fitted effect of over 50% in size; note: potency is the fitted concentration of half-maximal effect)
Summary of the method: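 Cytotoxicity measured by CellTiter-Glo ATP luminescence in the wells also read for beta-lactamase signal. Cells were HRE-bla ME-180 (2,000/well, 0.5% dialyzed FBS), exposed to compounds for 17 h at 37C.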

[9] = qHTS assay to identify small molecule agonists of H2AX (AID 1224845; active = well fitted activation curve with a large enough effect in the signal ratio in the repeat runs, not every such curve was filed as active; the % refers to the signal ratio; note: potency is the fitted concentration of half-maximal effect)
Summary of the method: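 Wild-type CHO-K1 cells plated overnight, then exposed 3 hr at 37C to compounds at 15 concentrations (0.76% DMSO). Lysed, then HTRF anti-pH2AX(S139)-cryptate/anti-H2AX-d2 detection after 24 hr at room temperature; emissions 665 and 620 nm.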

[10] = qHTS assay to identify small molecule antagonists of the constitutive androstane receptor (CAR) signaling pathway - cell viability counter screen (AID 1224837); note: nearly all actives have a fitted effect of over 45% in size; note: potency is the fitted concentration of half-maximal effect
Summary of the method: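 Cytotoxicity counter-screen: CellTiter-Fluor fluorescence after 23 h compound exposure (15-point qHTS) in double-stable HepG2-CYP2B6-hCAR cells, with 50 nM CITCO added.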

Nuclear receptor subfamily 1 group I member 3 (Homo sapiens), sequence (Q14994 whole entry, looked up): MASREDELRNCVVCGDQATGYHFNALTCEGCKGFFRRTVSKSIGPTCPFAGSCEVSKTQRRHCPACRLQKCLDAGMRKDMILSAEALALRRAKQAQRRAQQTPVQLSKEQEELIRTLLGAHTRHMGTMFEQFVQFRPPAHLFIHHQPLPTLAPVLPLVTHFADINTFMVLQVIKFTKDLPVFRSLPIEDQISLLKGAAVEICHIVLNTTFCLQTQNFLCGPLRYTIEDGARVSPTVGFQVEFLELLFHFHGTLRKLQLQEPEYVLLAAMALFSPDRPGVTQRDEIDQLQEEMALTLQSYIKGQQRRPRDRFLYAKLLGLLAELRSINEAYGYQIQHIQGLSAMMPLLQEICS
Thyrotropin receptor (Homo sapiens), sequence (P16473 whole entry, looked up): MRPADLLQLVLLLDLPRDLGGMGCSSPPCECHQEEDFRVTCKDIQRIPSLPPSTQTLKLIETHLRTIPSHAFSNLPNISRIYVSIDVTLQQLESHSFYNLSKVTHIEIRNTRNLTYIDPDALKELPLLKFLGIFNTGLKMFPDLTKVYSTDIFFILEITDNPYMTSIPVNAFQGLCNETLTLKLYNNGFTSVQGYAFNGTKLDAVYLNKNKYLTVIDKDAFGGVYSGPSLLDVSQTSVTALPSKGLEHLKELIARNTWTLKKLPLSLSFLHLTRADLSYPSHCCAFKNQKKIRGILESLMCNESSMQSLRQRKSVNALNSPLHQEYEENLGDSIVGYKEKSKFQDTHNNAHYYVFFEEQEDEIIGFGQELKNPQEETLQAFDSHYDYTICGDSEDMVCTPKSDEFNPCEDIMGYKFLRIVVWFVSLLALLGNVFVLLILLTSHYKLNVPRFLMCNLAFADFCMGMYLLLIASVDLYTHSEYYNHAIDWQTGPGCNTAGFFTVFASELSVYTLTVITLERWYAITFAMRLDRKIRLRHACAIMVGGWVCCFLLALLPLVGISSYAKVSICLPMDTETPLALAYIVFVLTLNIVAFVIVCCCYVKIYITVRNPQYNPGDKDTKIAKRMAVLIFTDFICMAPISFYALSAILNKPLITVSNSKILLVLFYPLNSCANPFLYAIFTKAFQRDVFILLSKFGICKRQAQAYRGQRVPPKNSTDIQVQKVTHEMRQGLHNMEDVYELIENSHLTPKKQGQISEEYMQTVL

SMILES	Potency [1]	Potency [2]	Potency [3]	Potency [4]	Potency [5]	Potency [6]	Potency [7]	Potency [8]	Potency [9]	Potency [10]
CC1=CCC(=O)O1	inactive	inactive	inactive	inactive	inactive	inactive	inactive	inactive	inactive	
CC(=O)Nc1ccc(O)cc1	inactive			inactive				inactive		inactive
CC(C)=CC1CC(C)CCO1 (configuration not stated)	inactive			inactive			inactive	inactive	inactive	inactive
COc1ccccc1C=O	inactive	inactive	inactive	inactive			inactive	inactive	inactive	
C=C[C@](C)(O)CC[C@@H]1[C@@]2(C)CCCC(C)(C)[C@@H]2CC[C@@]1(C)O	61.1 µM (active)	inactive	inactive	61.1 µM (active)		inactive	19.3 µM (active)	49 µM (active)		
Cc1cc(C)c(C=O)c(C)c1	inactive			inactive			inactive		inactive	inactive
Cc1ccc(O)cn1	inactive	inactive	inactive	inactive	inactive	inactive	inactive		inactive	
O=C(O)CCCCCCC(=O)O	inactive			inactive			inactive	inactive	inactive	inactive
OCCCCl	inactive	inactive	inactive	inactive		inactive	inactive	inactive	inactive	
CCOB(OCC)OCC	inactive			inactive			inactive	inactive	inactive	inactive
CCOC(OCC)C(=O)c1ccccc1	inactive	inactive	inactive	inactive	inactive	inactive		inactive	inactive	
S=C(SSSSSSC(=S)N1CCCCC1)N1CCCCC1	8.48 µM (active)							3.41 µM (active)		7.56 µM (active)
O=C1c2c(O)ccc(O)c2C(=O)c2c(NCCNCCO)ccc(NCCNCCO)c21	3.76 µM (active)				inactive					4.22 µM (active)
CC(C)(C)c1cc(/C=C2\SC(=N)NC2=O)cc(C(C)(C)C)c1O	inactive			61.1 µM (active)				54.9 µM (active)	inactive	inactive
O=C(O)CCn1c2c(c3ccccc31)C[C@H](NS(=O)(=O)c1ccc(F)cc1)CC2	inactive			inactive				inactive		inactive
CCC(C)C(=O)OC (configuration not stated)	inactive			inactive			inactive	inactive	inactive	inactive
CCOC(=O)CC(C)O (configuration not stated)	inactive	inactive	inactive	inactive	inactive	inactive	inactive	inactive	inactive	
CCCCCCCCCCCCN(CCO)CCO	68.3 µM (active)	68.3 µM (active)	inactive	60.9 µM (active)		inactive	inactive			
Oc1c(Br)cc(Br)c2cccnc12	inactive				inactive	29.8 µM (active)	inactive		55.2 µM (active)	inactive
C=CC/C=C/C/C=C/C/C=C/C	inactive	inactive	inactive	inactive	inactive	inactive	inactive	inactive	inactive	
CC(CN(C)C)CN1c2ccccc2CCc2ccccc21 (configuration not stated)	inactive			inactive					inactive	inactive
Clc1ccccc1CN1CCc2sccc2C1	inactive			inactive				inactive		inactive
C[Si](C)(C)Cl	inactive	inactive	inactive	inactive	inactive		inactive		inactive	
O=C1OC(=O)c2ccc3c4c(ccc1c24)C(=O)OC3=O	inactive	inactive	inactive	inactive			inactive	inactive	inactive	
CCO[Si](C)(C)OCC	inactive	inactive	inactive	inactive	24.3 µM (active)	inactive	inactive	inactive	inactive	
CC(=O)Oc1ccc(C2(c3ccc(OC(C)=O)cc3)Oc3ccccc3NC2=O)cc1	inactive	16.8 µM (active)	inactive	inactive			inactive	inactive	inactive	
CC1(C)C(=O)N(CO)C(=O)N1CO	inactive			inactive			inactive	inactive	inactive	inactive
CN(C)CCCN1c2ccccc2CCc2ccccc21	30.6 µM (active)							38.9 µM (active)		inactive

From PubChem BioAssay (Tox21)
